Assay results from PubChem BioAssay AID2314 (National Center for Advancing Translational Sciences (NCATS), 2010).
Out of some 300,000 compounds screened, about 37,000 (12%) were called active. Rule as the data show it: active = max response mostly above about 13% (no sharp cut-off); inactive = mostly below about 14%. For the sample, actives were picked, then their nearest neighbours and some compounds at random.

Test: Cycloheximide Counterscreen for Small Molecule Inhibitors of Shiga Toxin; also: read at 38.3 µM for the half of the compounds with a filed dose; 0% is about no effect
Conditions: cell reporter, cycloheximide protein synthesis inhibition counterscreen; hits give high values
With `O=C(COC(=O)CNC(=O)c1ccccc1F)NCC(F)(F)F` the max response was -1.02% (inactive). In the case of `COc1cccc(CSc2nc3nc(C)cc(C)n3n2)c1`, the max response is reported as 3.55% (inactive). With `CCOc1ccc(CNC(=O)CCC(=O)N2CCSc3ccccc32)cc1` the max response was 3.9% (inactive). For `Cc1cccc2c1cnn2C(=O)CCC(=O)NC1CCCCC1`, the max response was 4.44% (inactive). For `CCOc1cccc(/C(O)=C2/C(=O)C(=O)N(CCOC)C2c2ccncc2)c1` (centres undefined), the max response was 3.2% (inactive). With `CCOc1ccc(NC(=O)NNC(=O)c2ccc(Cl)cc2Cl)cc1` the max response was -2.33% (inactive). For `CCOc1ccc(-n2c(N)c(C(=O)NCC3CCCO3)sc2=S)cc1` (centres undefined), the max response was -1.47% (inactive). For `COc1ccc(F)cc1C(=O)C1CCCN(C(=O)CCc2ccccn2)C1` (centres undefined), the max response was 7.94% (inactive). For `COc1ccc(C2Nc3ccccc3C(=O)N2c2ccc(Cl)cc2)cc1Cn1cc([N+](=O)[O-])cn1` (centres undefined), the max response was 46.2% (active). For `CCc1ccc2ncc(C(=O)c3ccccc3)c(N3CCOCC3)c2c1`, the max response was 2.65% (inactive). In the case of `COc1ccc2c(c1)C(=C(C#N)C#N)C(=O)N2CCc1ccccc1`, the max response is reported as 13.7% (active). In the case of `COC(=O)c1c(C)oc(C)c1S(=O)(=O)NCc1ccc(Cl)cc1`, the max response is reported as -1.57% (inactive). For `O=C(/C=C/c1cn(-c2ccccc2)nc1-c1ccc2c(c1)OCCO2)NCCCN1CCOCC1`, the max response was 13.7% (inactive). With `Cc1ccccc1C1CC(c2cccs2)=NN1S(C)(=O)=O` (centres undefined) the max response was -1.48% (inactive). For `COc1ccc(-c2nn(-c3ccccc3)cc2C(=O)Nc2nccs2)cc1OC`, the max response was -1.49% (inactive). For `O=C(O)CCCCc1nc2ccccc2s1`, the max response was 3.94% (inactive). With `O=S(=O)(NCC1CC1)c1ccc(F)c(Cl)c1` the max response was 0.9% (inactive). With `Cc1ccc(-n2nc3ccc(NC(=O)/C=C/c4ccco4)cc3n2)cc1C` the max response was 30.3% (inactive). For `Cc1nc(N)sc1N=Nc1c(C)n(C)n(-c2ccccc2)c1=O`, the max response was -1.65% (inactive). In the case of `COc1cc(OC)cc(C(=O)Nc2ncc3c(n2)CC(C)(C)CC3=O)c1`, the max response is reported as 9.17% (inactive). For `Cc1cc(C)n(CCC(=O)N2CCN(S(=O)(=O)c3ccc(C)c(C)c3)CC2)n1`, the max response was -4.77% (inactive). With `COc1ccc(Cn2c(=O)sc3ccccc32)cc1OC` the max response was -0.76% (inactive). In the case of `O=C(CSc1nnc(-c2c[nH]c3ccccc23)n1-c1ccc(F)cc1)NCc1ccco1`, the max response is reported as 11.7% (active). In the case of `C=CCn1c2ccccc2c2nnc(SCc3[nH]c(=O)[nH]c3C(=O)CCCCC(=O)OCC)nc21`, the max response is reported as 2.1% (inactive). With `COc1ccccc1NC(=O)c1ccc(C)s1` the max response was 64% (active). With `CC1CCN(c2oc(-c3ccccc3F)nc2C#N)CC1` the max response was 28.8% (active). With `O=C(O)c1ccc(N=NN2CCOCC2)cc1` the max response was 39% (active). In the case of `Cc1ccccc1CSCC(=O)NC(=O)NC(C)(C)C`, the max response is reported as 9.92% (inactive). With `CCCn1nnnc1NC(=O)COc1ccc(Cl)cc1C` the max response was 14.6% (inactive). In the case of `O=C(/C=C/Nc1ccc(S(=O)(=O)Nc2cnc3ccccc3n2)cc1)c1cccnc1`, the max response is reported as 19.6% (active). For `COc1ccc(C(=O)/C=C/c2cccnc2)c(OC)c1`, the max response was 8.73% (inactive). With `CC(C)CC(=O)N/C(N)=N/c1nc2ccccc2s1` the max response was 44.8% (active). With `Cc1ccc(CC(=O)Nc2ccc(OC(F)F)c(Cl)c2)cc1C` the max response was -1.56% (inactive). For `CC1CCN(C(=O)c2ccccc2NC(=O)Cc2ccccc2)CC1`, the max response was 18.5% (inactive). In the case of `Cc1c(C(=O)N2CCCc3ccccc32)sc2nc(-c3ccccc3)cn12`, the max response is reported as 7.76% (active). With `Cc1ccc(OCC(=O)NCCCNC(=O)c2cccnc2)cc1C` the max response was -4.42% (inactive). For `Oc1ccc(N2CCN(C(=S)NCc3ccccc3)CC2)cc1`, the max response was -5.44% (inactive). In the case of `C=CCC1=C/C(=C\c2c(N)n3nc(CC(=O)N4CCOCC4)sc3nc2=O)C=C(OC)C1=O`, the max response is reported as 0.431% (inactive). With `Cc1c(CN2CC[C@@H](N3CCN(c4ccccn4)CC3)[C@H](O)C2)[nH]c2ccc(F)cc12` the max response was 1.28% (inactive). With `Oc1ccc(-n2nnnc2SCc2c(F)cccc2Cl)cc1` the max response was -2.8% (inactive). For `CCc1cc(-c2nnc(SCC(=O)NC3CC3)n2C)cs1`, the max response was 5.72% (inactive). In the case of `Cc1ccc2c(=O)cc(C(=O)NCCc3ccc(S(N)(=O)=O)cc3)oc2c1C`, the max response is reported as -2.03% (inactive). In the case of `CCCN(CC1COc2ccccc2O1)C(=S)Nc1ccc(C)cc1` (centres undefined), the max response is reported as -5.79% (inactive). For `Cc1cccn2cc(-c3cccc(S(=O)(=O)N4CCCCC4)c3)nc12`, the max response was 15.4% (active). With `CSc1ncc(C(=O)Nc2ccc(C)cc2C)c(C)n1` the max response was 2.97% (inactive). For `O=C(c1cc(COc2ccc(F)c(F)c2)on1)N1CCOCC1`, the max response was 42.1% (active). For `O=C(CCl)NNc1cccc(Cl)n1`, the max response was 26.1% (active). For `Cc1c(C)c(C)c(S(=O)(=O)NCCc2ccccn2)c(C)c1C`, the max response was -3.58% (inactive). In the case of `COc1cccc(-c2nnc(NC(=O)c3ccc(S(=O)(=O)N(CC(C)C)CC(C)C)cc3)o2)c1`, the max response is reported as -5.08% (inactive). In the case of `CCOC(=O)C1CCN(C(=O)COc2cc(C)c(Br)c(C)c2)CC1`, the max response is reported as -0.76% (inactive). With `O=C(Oc1ccc(Br)cc1C(=S)N1CCOCC1)c1cccc([N+](=O)[O-])c1` the max response was -2.16% (inactive). With `Cc1ccc(N2CCN(/N=C/c3cccs3)CC2)cc1` the max response was 7.5% (inactive). For `COc1cc(C2C3=C(CCCC3=O)OC3=C2C(=O)CCC3)ccc1OCC(=O)Nc1ccccc1`, the max response was 4.65% (inactive). In the case of `Cc1ccc(OCC(=O)c2cc(C)n(Cc3ccco3)c2C)c([N+](=O)[O-])n1`, the max response is reported as 43.4% (active). For `CCN(CC)CCCNC(=O)COc1ccc2oc3c(c2c1)CCCC3`, the max response was -5.99% (inactive). With `CCCCNC(=O)CSc1nc2ccc(NC(=O)CSc3nnc(N)s3)cc2s1` the max response was 2.41% (inactive). With `CCOc1ccc(NC(=O)CC(Cc2ccc(Cl)cc2)C(=O)O)cc1` (centres undefined) the max response was -1.1% (inactive). With `CCOc1cccc(NC(=O)C2CCCN(S(=O)(=O)c3ccc(OC)cc3)C2)c1` (centres undefined) the max response was 2.3% (inactive). In the case of `COc1ccc(-n2c(-c3ccc(OC)c(OC)c3)n[nH]c2=S)cc1`, the max response is reported as -1.61% (inactive). In the case of `OCc1ccc(OCCCOc2cccc3cccnc23)cc1`, the max response is reported as 1.36% (inactive). For `O=C(Cc1cccs1)Nc1cccc(-c2nc3ccccc3[nH]2)c1`, the max response was 11.5% (inactive). In the case of `COc1cccc(NC(=S)N(CCc2c(C)[nH]c3ccccc23)Cc2ccco2)c1`, the max response is reported as -1.95% (inactive). For `Cc1noc(C)c1CSCC(=O)N(CCC(C)C)c1c(N)n(Cc2ccccc2)c(=O)[nH]c1=O`, the max response was -1.36% (inactive). In the case of `CN(C)CCCN(C(=O)c1ccc(S(=O)(=O)N2CCCCCC2)cc1)c1nc2ccc(Br)cc2s1`, the max response is reported as 11.5% (active). In the case of `O=C(CSc1nc2ccc([N+](=O)[O-])cc2[nH]1)c1ccc(Cl)cc1`, the max response is reported as 3.9% (inactive). With `COc1ccc(C(=O)COC(=O)CNC(=O)c2cccs2)cc1Br` the max response was -4.46% (inactive). In the case of `Cc1ccsc1/C=C1\SC(N2CCOCC2)=NC1=O`, the max response is reported as 32.7% (active). With `CCOc1cc(/C=C2\C(=N)N3N=C(C)SC3=NC2=O)ccc1OCCOc1ccccc1` the max response was -1.53% (inactive). With `Cc1cc(NC(=O)COC(=O)COc2ccc(Cl)cc2C)c([N+](=O)[O-])cc1C` the max response was -1.12% (inactive). In the case of `CSc1ccccc1N1CCN(CCCCCC(=O)NC2CCCc3ccccc32)CC1` (centres undefined), the max response is reported as -7.34% (inactive). With `Cc1ccc(CNC(=O)C2(C(F)(F)F)C/C(=C\CCO)CCCO2)o1` (centres undefined) the max response was 7.26% (inactive). For `C#CCNc1ccc(C(=O)OCC)cc1`, the max response was 31.8% (active). With `Cc1ccc(N2CCN(c3ccc([N+](=O)[O-])cn3)CC2)c(C)c1` the max response was -4.64% (inactive). For `Cn1nccc1NS(=O)(=O)c1ccc(F)cc1`, the max response was 162% (active). For `COc1ccccc1C(=O)Nn1cnnc1`, the max response was -2.95% (inactive). For `COc1ccc(Cc2nnc(SCC(=O)Nc3ccc(C)c(C)c3)o2)cc1OC`, the max response was -0.716% (inactive). In the case of `CCN(CC)c1ccc2cc(C(N)=O)/c(=N\NC(=O)c3ccncc3)oc2c1`, the max response is reported as 5.35% (inactive). In the case of `CC(C)(C)NC(=O)C(c1ccc(Cl)cc1)N(CCO)C(=O)c1snc(C(N)=O)c1N` (centres undefined), the max response is reported as -3.49% (inactive). For `O=C1NC(=O)C2C1C(c1ccc([N+](=O)[O-])cc1)=NN2Cc1ccccc1` (centres undefined), the max response was -2.84% (inactive). With `COc1cccc(C(O)c2nc3ccccc3n2C)c1` (centres undefined) the max response was -2.8% (inactive). In the case of `C=CCNC(=S)/N=c1/ccccn1Cc1ccccc1`, the max response is reported as 1.08% (inactive). With `O=C(Cc1nn[nH]n1)NCCC1=CCCCC1` the max response was -1.06% (inactive). For `CC(=O)Nc1cccc(NC(=O)CSc2nccn2Cc2ccc(F)cc2)c1`, the max response was -0.128% (inactive). For `CC(C)CNC(=S)NC(=O)c1ccc(Cl)cc1`, the max response was 34.2% (active). For `COc1ccc(C2CC(O)(c3ccccc3)Oc3cc(C)cc(C)c32)cc1` (centres undefined), the max response was 15.7% (inactive). For `Cc1ccc(Sc2cc(C(=O)c3ccccc3C(=O)O)ccc2[N+](=O)[O-])cc1`, the max response was -4.78% (inactive). With `COc1ccccc1C(=O)Nc1ccc(NC(=O)c2ccco2)c(C)c1` the max response was 10.8% (inactive). For `CCOC(=O)c1sc(/N=C/Nc2nc(C)c(C(=O)OCC)s2)nc1C`, the max response was 10.8% (inactive). In the case of `O=C(NCc1cccnc1)c1ccccc1NC(=O)c1c(F)cccc1F`, the max response is reported as 7.34% (inactive). With `CCCCn1c(N)c(N(CCOC)C(=O)c2oc3ccc(OC)cc3c2C)c(=O)[nH]c1=O` the max response was -2.73% (inactive). With `COc1ccccc1CCNC(=O)c1cnccn1` the max response was 12.4% (inactive). In the case of `COc1ccc(C2=NS(=O)(=O)N(C)C(C(=O)N3CCCCC3)=C2)cc1`, the max response is reported as 0.248% (inactive). In the case of `O=C(CCCCCNC(=O)c1ccccc1)N/N=C/c1ccccc1`, the max response is reported as 13.5% (inactive). For `O=C(CNc1cccc(S(=O)(=O)N2CCCCC2)c1)Nc1ccccc1F`, the max response was -2.83% (inactive).
